For 28 molecules, residual activity results are on record in ChEMBL document CHEMBL2218924, “A broad activity screen in support of a chemogenomic map for kinase signalling research and drug discovery” (Biochem J, 2013).

Sequence of ALK tyrosine kinase receptor (Homo sapiens) (Q9UM73 19-1620 limits assumed): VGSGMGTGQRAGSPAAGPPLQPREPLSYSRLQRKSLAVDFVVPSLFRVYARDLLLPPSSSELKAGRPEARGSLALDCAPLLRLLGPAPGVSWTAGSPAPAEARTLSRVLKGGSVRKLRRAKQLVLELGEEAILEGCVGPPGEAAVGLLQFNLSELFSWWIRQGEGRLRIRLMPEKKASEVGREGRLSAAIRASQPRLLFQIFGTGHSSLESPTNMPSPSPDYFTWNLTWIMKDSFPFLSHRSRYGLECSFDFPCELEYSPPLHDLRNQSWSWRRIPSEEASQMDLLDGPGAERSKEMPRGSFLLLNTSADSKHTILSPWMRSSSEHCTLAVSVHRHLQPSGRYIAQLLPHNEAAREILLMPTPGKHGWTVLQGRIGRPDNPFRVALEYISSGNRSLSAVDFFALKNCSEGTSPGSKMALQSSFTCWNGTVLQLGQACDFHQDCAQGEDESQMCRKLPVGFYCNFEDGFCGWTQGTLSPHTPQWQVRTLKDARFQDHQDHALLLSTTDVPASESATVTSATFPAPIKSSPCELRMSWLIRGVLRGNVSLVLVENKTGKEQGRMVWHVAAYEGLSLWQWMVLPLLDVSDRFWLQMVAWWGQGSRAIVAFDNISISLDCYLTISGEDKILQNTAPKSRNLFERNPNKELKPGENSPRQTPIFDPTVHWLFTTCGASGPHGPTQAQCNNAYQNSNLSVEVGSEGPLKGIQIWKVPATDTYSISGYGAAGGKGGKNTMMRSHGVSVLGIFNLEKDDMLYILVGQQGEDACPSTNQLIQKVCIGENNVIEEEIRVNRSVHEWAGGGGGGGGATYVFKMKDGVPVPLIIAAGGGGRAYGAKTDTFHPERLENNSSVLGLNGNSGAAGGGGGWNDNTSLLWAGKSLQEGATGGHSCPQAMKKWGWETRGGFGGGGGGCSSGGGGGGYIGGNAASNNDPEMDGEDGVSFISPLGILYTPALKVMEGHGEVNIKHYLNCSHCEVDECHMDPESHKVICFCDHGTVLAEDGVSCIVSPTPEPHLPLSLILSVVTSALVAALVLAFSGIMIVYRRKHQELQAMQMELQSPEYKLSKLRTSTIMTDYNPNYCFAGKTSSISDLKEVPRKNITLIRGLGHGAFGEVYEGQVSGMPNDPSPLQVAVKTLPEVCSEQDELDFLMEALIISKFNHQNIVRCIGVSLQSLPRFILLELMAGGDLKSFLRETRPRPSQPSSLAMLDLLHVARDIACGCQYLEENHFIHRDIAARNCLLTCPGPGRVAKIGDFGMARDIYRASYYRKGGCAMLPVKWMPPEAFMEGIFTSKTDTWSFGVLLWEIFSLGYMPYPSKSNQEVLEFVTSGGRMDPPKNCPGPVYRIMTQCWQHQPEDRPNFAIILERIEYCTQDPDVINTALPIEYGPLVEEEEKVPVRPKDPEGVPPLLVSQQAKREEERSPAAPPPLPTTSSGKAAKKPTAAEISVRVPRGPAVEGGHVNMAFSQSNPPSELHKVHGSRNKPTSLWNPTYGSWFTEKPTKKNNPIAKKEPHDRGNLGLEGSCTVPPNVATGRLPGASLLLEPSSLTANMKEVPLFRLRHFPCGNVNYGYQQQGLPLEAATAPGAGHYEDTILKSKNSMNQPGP

For the first assay, the target named is Activated CDC42 kinase 1 (Homo sapiens) (UniProt Q07912). The following applies: at 10 µM.
Sequence of Activated CDC42 kinase 1 (Homo sapiens) (Q07912 whole entry, looked up): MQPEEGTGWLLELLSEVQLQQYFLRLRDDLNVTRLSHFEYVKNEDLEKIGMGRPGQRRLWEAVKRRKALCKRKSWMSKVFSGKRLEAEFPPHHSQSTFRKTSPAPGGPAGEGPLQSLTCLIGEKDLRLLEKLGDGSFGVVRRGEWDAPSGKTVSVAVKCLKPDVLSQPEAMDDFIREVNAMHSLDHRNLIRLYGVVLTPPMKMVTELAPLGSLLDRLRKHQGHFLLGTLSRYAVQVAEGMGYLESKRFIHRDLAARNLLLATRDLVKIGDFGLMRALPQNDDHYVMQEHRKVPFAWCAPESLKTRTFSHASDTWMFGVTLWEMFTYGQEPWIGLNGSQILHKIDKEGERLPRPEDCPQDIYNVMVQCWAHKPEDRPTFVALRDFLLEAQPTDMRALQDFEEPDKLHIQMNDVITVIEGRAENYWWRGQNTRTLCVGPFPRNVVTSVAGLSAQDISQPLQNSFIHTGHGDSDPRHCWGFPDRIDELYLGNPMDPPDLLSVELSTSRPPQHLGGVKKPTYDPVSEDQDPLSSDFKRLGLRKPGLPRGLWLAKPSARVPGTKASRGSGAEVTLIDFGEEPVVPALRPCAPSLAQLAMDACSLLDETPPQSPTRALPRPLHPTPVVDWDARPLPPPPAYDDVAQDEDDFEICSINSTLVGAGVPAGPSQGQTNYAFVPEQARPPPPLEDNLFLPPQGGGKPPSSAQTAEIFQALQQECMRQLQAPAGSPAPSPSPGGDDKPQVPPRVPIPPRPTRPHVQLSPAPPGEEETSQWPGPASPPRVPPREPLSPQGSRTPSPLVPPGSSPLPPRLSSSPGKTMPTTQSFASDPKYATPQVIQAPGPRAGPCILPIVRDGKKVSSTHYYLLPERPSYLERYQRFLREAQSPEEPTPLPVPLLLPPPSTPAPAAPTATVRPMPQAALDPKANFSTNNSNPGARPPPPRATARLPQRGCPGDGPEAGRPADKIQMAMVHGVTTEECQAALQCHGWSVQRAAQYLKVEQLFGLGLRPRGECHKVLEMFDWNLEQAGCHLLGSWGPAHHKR
Consider `O=C(NC(NC(=S)Nc1ccc(F)c([N+](=O)[O-])c1)C(Cl)(Cl)Cl)C(c1ccccc1)c1ccccc1` (centres undefined), for which the residual activity came to 78%. As to `O=C1Nc2ccc(Cl)cc2/C1=C/c1cc(Cl)c(O)c(Cl)c1`, the residual activity was 7%. Turning to `COc1ccc(Cl)cc1NC(=O)Nc1cc(C)nc2ccccc12`, the residual activity turned out to be 80%. Same read-out and setting: the value for `COc1ccc2c(c1)c(C1=C(c3c[nH]c4ccccc34)C(=O)NC1=O)cn2CCCN(C)C` was 21%; that for `Nc1ncnc2c1cnn2-c1ccccc1` was 61%. In the case of `O=C(c1cc2cc(O)ccc2[nH]1)c1cc2cc(O)ccc2[nH]1`, the residual activity worked out at 24%. `COc1cc2nccc(Oc3ccc(NC(=S)NC(=O)c4ccccc4C)cc3)c2cc1OC` came in with a residual activity of 8%. In turn, `O=c1cc(N2CCNCC2)oc2c(-c3ccccc3)cccc12` came in with a residual activity of 69%. `CC(C)c1nn(-c2c(Cl)cccc2Cl)c2nc(Cc3ccc(OCCO)cc3)[nH]c(=O)c12` registered a residual activity of 31%. As to `O=C(O)/C=C/c1cc(Br)c(Br)c(Br)c1Br`, the residual activity amounted to 63%.

As for `N#C/C(=C1/Nc2ccccc2S1)c1ccnc(NCCc2cccnc2)n1`, the residual activity worked out at 12%.

Another assay has as its target ALK tyrosine kinase receptor (Homo sapiens) (UniProt Q9UM73). Particulars: at 1 µM.
Consider `COc1cc2ncnc(Nc3cccc(Cl)c3)c2cc1OC`, for which the residual activity was 100%.

Turning to `N#Cc1c(NC(=O)c2cccc3ccccc23)sc2c1CCCC2`, the residual activity is 80%.

`COc1cc2c(cc1OC)-c1n[nH]c(Nc3cccc(F)c3)c1C2`: the residual activity worked out at 74%.

Take `O=C1Cc2c([nH]c3ccc(Br)cc23)-c2ccccc2N1`: the residual activity was 88%. The same measure, in the same setting: the value for `Cn1c2ccccc2c2c3c(c4c5ccccc5n(CCC#N)c4c21)CNC3=O` was 0%; that for `O=C1NC(=O)C(c2cn(CCCO)c3ncccc23)=C1c1cnccn1` was 84%. On the same count and under the same terms, the value for `O=C(c1ccccc1)c1ccc(N2CCOCC2)cc1O` was 78%; that for `CC(C)(C)n1nc(Cc2cccc3ccccc23)c2c(N)ncnc21` was 89%; that for `O=c1cc(N2CCOCC2)oc2c1ccc1ccccc12` was 81%. For `O=C1Nc2ccccc2/C1=C\c1c(Cl)[nH]c2ccccc12`, the residual activity is 81%.

`Nc1ncnc2c1c(-c1ccc(Oc3ccccc3)cc1)cn2C1CCCC1` gave a residual activity of 76%.

`Cn1sc(=O)n(Cc2ccccc2)c1=O` yielded a residual activity of 64%. On the same count and under the same terms, next, `CCCC(=O)Oc1ccc2[nH]c(C(=O)c3cc4ccccc4[nH]3)cc2c1`: 78%; `O=C1NC(=O)c2c1c1c3ccccc3[nH]c1n1cncc21`: 77%; `Nc1ncnc2[nH]nc(Nc3ccc(F)cc3)c12`: 82%. `Nc1n[nH]c2nc3ccccc3nc12` displayed a residual activity of 67%. The same measure, in the same setting: the value for `NC(=O)Nc1sc(-c2ccc(F)cc2)cc1C(N)=O` was 78%; that for `O=C(NC(NC(=S)Nc1ccc(F)c([N+](=O)[O-])c1)C(Cl)(Cl)Cl)C(c1ccccc1)c1ccccc1` (centres undefined) was 81%. Molecule `O=C1Nc2ccc(Cl)cc2/C1=C/c1cc(Cl)c(O)c(Cl)c1` showed a residual activity of 68%. Same read-out and setting: the value for `COc1ccc(Cl)cc1NC(=O)Nc1cc(C)nc2ccccc12` was 77%; that for `COc1ccc2c(c1)c(C1=C(c3c[nH]c4ccccc34)C(=O)NC1=O)cn2CCCN(C)C` was 80%; that for `Nc1ncnc2c1cnn2-c1ccccc1` was 79%.

`O=C(c1cc2cc(O)ccc2[nH]1)c1cc2cc(O)ccc2[nH]1` gave a residual activity of 68%.

As for `COc1cc2nccc(Oc3ccc(NC(=S)NC(=O)c4ccccc4C)cc3)c2cc1OC`, the residual activity is 79%. As for `O=c1cc(N2CCNCC2)oc2c(-c3ccccc3)cccc12`, the residual activity worked out at 69%. On the same count and under the same terms, the value for `CC(C)c1nn(-c2c(Cl)cccc2Cl)c2nc(Cc3ccc(OCCO)cc3)[nH]c(=O)c12` was 78%. The same measure, in the same setting: next, `O=C(O)/C=C/c1cc(Br)c(Br)c(Br)c1Br`: 88%; `N#C/C(=C1/Nc2ccccc2S1)c1ccnc(NCCc2cccnc2)n1`: 64%.
